Source: PubChem BioAssay AID1159580 (chemical genetic matrix, 2015)
Where “and” joins values, the source holds several entries; their conditions need not be identical. Equal values may be shown once. About 2,000 (36%) of roughly 5,500 compounds were called active. Roughly 18% stayed inconclusive and do not appear here. Rule as the data show it: active = normalized growth mostly below about 0.91 (no sharp cut-off); inconclusive = no clear call, values can overlap the other calls; inactive = mostly above about 0.92. The list shows a part of the results.

Assay: chemical genetic growth profiling, strain panel (AID 1159580);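 also: tested at 20 µM; growth read once vehicle control cultures reached saturation at 30 °C; 1 = growth at the plate median or of vehicle wells; lower values mean less growth of the strain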
Conditions: S. cerevisiae deletion strains, growth OD

Measured: normalized growth

COc1ccc([C@@H]2CC(=O)c3c(O)cc(O)cc3O2)cc1O
inactive: locus YAL013W, strain DEP1, hits give low values 1.03 | locus YAL021C, strain ccr4, hits give low values 0.976 | locus YAL026C, strain drs2, hits give low values 0.978 | locus YAL030W, strain snc1, hits give low values 0.982 | locus YBL061C, strain skt5, hits give low values 0.977 | locus YBR009C, strain hhf1, hits give low values 0.983 | locus YBR021W, strain FUR4, hits give low values 1 | locus YBR023C, strain chs3, hits give low values 0.976 | locus YBR171W, strain sec66, hits give low values 0.999 | locus YBR229C, strain ROT2, hits give low values 1 | locus YBR231C, strain swc5, hits give low values 0.989 | locus YBR279W, strain paf1, hits give low values 0.982 | locus YCL011C, strain gbp2, hits give low values 0.975 | locus YCL016C, strain dcc1, hits give low values 0.961 | locus YCL029C, strain bik1, hits give low values 1.02 | locus YCL061C, strain MRC1, hits give low values 0.978 | locus YCL069W, strain vba3, hits give low values 0.99 | locus YCR088W, strain abp1, hits give low values 0.977 | locus YDL005C, strain med2, hits give low values 0.978 | locus YDL035C, strain GPR1, hits give low values 0.971 | locus YDL040C, strain nat1, hits give low values 0.986 | locus YDL074C, strain BRE1, hits give low values 1 | locus YDL101C, strain DUN1, hits give low values 1.01 | locus YDL185W, strain tfp1, hits give low values 1.01 | locus YDL192W, strain arf1, hits give low values 1 | locus YDR001C, strain nth1, hits give low values 0.973 | locus YDR069C, strain doa4, hits give low values 0.983 | locus YDR101C, strain arx1, hits give low values 1.02 | locus YDR137W, strain rgp1, hits give low values 0.973 | locus YDR159W, strain sac3, hits give low values 0.995 | locus YDR162C, strain NBP2, hits give low values 0.999 | locus YDR195W, strain ref2 0.994 | locus YDR297W, strain sur2, hits give low values 0.976 | locus YDR318W, strain mcm21, hits give low values 0.993 | locus YDR334W, strain swr1, hits give low values 0.985 | locus YDR335W, strain msn5, hits give low values 0.975 | locus YDR388W, hits give low values 1 | locus YDR392W, strain spt3, hits give low values 0.862 | locus YDR502C, strain sam2, hits give low values 0.995 | locus YEL003W, strain gim4, hits give low values 0.976 | locus YEL037C, strain rad23, hits give low values 0.973 | locus YEL061C, strain CIN8 (second series), hits give low values 0.977 | locus YEL061C, strain CIN8, hits give low values 1 | locus YER015W, strain faa2, hits give low values 0.983 | locus YER016W, strain bim1, hits give low values 0.976 | locus YER110C, hits give low values 1.01 | locus YER111C, strain swi4, hits give low values 0.963 | locus YER155C, strain BEM2 (second series), hits give low values 0.926 | locus YER155C, strain BEM2, hits give low values 0.998 | locus YER167W, strain BCK2, hits give low values 1 | locus YFR010W, strain ubp6, hits give low values 0.972 | locus YGL078C, strain dbp3, hits give low values 1 | locus YGL086W, strain mad1, hits give low values 1.03 | locus YGL167C, strain pmr1, hits give low values 0.977 | locus YGL173C, strain kem1, hits give low values 0.978 | locus YGL227W, strain vid30, hits give low values 0.988 | locus YGL240W, strain doc1, hits give low values 0.989 | locus YGL248W, strain PDE1, hits give low values 1.01 | locus YGL253W, strain hxk2, hits give low values 0.961 | locus YGR078C, strain PAC10, hits give low values 1.02 | locus YGR135W, strain pre9, hits give low values 0.979 | locus YGR229C, strain SMI1, hits give low values 0.983 | locus YGR252W, strain gcn5, hits give low values 0.893 | locus YHR013C, strain ard1, hits give low values 0.955 | locus YHR027C, strain rpn1, hits give low values 0.994 | locus YHR030C, strain SLT2, hits give low values 1.01 and 1 | locus YHR079C, strain IRE1 (second series), hits give low values 1.01 | locus YHR079C, strain IRE1, hits give low values 1.01 | locus YHR094C, strain hxt1, hits give low values 1.01 | locus YHR129C, strain ARP1, hits give low values 1 | locus YHR142W, strain chs7, hits give low values 0.918 | locus YHR200W, strain rpn10, hits give low values 0.993 | locus YIL066C, strain RNR3, hits give low values 0.979 | locus YIL073C, strain SPO22, hits give low values 1.05 | locus YIL125W, strain kgd1, hits give low values 1.01 | locus YIR030C, strain dcg1, hits give low values 1.01 | locus YJL092W, strain hpr5, hits give low values 0.976 | locus YJL095W, strain BCK1 (second series), hits give low values 0.978 | locus YJL095W, strain BCK1, hits give low values 1.04 and 1 | locus YJL115W, strain asf1, hits give low values 0.984 | locus YJL129C, strain trk1, hits give low values 0.939 | locus YJL134W, strain LCB3, hits give low values 1 | locus YJL154C, strain vps35, hits give low values 0.98 | locus YJL164C, strain tpk1, hits give low values 0.972 | locus YJL166W, strain qcr8, hits give low values 0.969 | locus YJL168C, strain set2, hits give low values 1 | locus YJL187C, strain SWE1 (second series), hits give low values 1.02 | locus YJL187C, strain SWE1, hits give low values 0.981
